PubChem BioAssay (EPA / NIEHS)
Where “and” joins values, the source holds several entries; their conditions need not be identical. Equal entries are not always repeated. Where a structure was tested more than once in an assay, its records may differ in their call. Calls of active or inactive are those of the source. Rule for the calls: active = hit-call score of the fitted dose curve at least 0.9, where 1 is the maximum; inactive = score below 0.9.

Columns and labels:
[1] = target: Bile acid receptor (Homo sapiens) (UniProt Q96RI1); assay: ATG_IR1_CIS: Attagene CIS-FACTORIAL HepG2 Assay for human Nuclear Receptor Subfamily 1 Group H Member 4 (NR1H4), IR1 submotif (AID 2282946); details: IR1 reporter transcription, actives raise or lower the signal
Bile acid receptor (Homo sapiens), sequence (Q96RI1 whole entry, looked up): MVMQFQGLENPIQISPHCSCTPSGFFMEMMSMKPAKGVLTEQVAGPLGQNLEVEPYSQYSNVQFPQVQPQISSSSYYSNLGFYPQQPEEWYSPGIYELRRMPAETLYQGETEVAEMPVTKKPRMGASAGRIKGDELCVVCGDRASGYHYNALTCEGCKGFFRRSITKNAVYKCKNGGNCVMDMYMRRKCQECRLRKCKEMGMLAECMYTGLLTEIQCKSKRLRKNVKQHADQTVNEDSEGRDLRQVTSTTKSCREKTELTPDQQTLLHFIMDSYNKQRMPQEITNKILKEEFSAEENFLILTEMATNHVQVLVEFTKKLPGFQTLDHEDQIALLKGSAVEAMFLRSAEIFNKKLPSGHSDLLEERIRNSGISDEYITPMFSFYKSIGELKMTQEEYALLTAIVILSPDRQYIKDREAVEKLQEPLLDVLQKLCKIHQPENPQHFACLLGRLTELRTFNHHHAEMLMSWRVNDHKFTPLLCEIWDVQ
Outline: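 HepG2 cells transiently transfected with multiplexed cis-element reporter units read endogenous transcription factor activity. After 24 h compound exposure, reporter mRNA was quantified by RT-PCR, fluorescent labelling, HpaI digestion and capillary electrophoresis; bidirectional fitting versus DMSO baseline.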

[2] = ATG_GRE_CIS: Attagene CIS-FACTORIAL HepG2 Assay for human Glucocorticoid Response Elements (GRE) (AID 2282947); details: HepG2 GRE cis-reporter, Attagene multiplex mRNA; actives raise or lower the signal
Outline: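 Multiplexed cis-reporter mRNA induction, HepG2, 24 h post-dose. RT-PCR, FAM-labelled, HpaI-digested amplicons by CE. Bidirectional fit vs DMSO.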

[3] = ATG_ISRE_CIS: Attagene CIS-FACTORIAL HepG2 Assay for human Interferon Regulatory Factor 1 (IRF1) binding to an Interferon-Stimulated Response Element (ISRE) (AID 2282948); details: HepG2 ISRE cis-reporter (Attagene), mRNA transcription readout; actives raise or lower the signal
Outline: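 Uses HepG2 liver cells transfected with cis-regulated reporters and measures mRNA 24 h post-dosing through RT-PCR, primer-extension labelling and capillary electrophoresis, with DMSO as negative control.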

[4] = ATG_M_32_CIS: Attagene CIS-FACTORIAL HepG2 Assay for M32 Transcription Factor (Internal Marker) (AID 2282949); details: HepG2 Attagene cis-factorial M32 reporter, mRNA; actives raise or lower the signal;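 note: background control marker of the multiplexed CIS panel rather than a real target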
Outline: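 Transient MRTU transfection of HepG2; 24 h compound treatment; TriZol RNA, oligo(dT) RT, reporter PCR, 6-FAM primer extension, HpaI cut, CE. Gain/loss of signal vs DMSO.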

[5] = ATG_M_06_CIS: Attagene CIS-FACTORIAL HepG2 Assay for M06 Transcription Factor (Internal Marker) (AID 2282950); details: HepG2 Attagene CIS-FACTORIAL M06 internal marker reporter; actives raise or lower the signal
Outline: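 Terse: HepG2, transient MRTU transfection (FuGene 6), 24 h dosing; total RNA, oligo(dT) RT, PCR, FAM label, HpaI cut, capillary electrophoresis; bidirectional fit vs DMSO baseline; background-control endpoint.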

[6] = target: Hypoxia-inducible factor 1-alpha (Homo sapiens) (UniProt Q16665); assay: ATG_HIF1a_CIS: Attagene CIS-FACTORIAL HepG2 Assay for human Hypoxia Inducible Factor 1 (HIF1A) (AID 2282951); details: HepG2 Attagene cis-factorial HIF1a reporter transcription; actives raise or lower the signal
Hypoxia-inducible factor 1-alpha (Homo sapiens), sequence (Q16665 whole entry, looked up): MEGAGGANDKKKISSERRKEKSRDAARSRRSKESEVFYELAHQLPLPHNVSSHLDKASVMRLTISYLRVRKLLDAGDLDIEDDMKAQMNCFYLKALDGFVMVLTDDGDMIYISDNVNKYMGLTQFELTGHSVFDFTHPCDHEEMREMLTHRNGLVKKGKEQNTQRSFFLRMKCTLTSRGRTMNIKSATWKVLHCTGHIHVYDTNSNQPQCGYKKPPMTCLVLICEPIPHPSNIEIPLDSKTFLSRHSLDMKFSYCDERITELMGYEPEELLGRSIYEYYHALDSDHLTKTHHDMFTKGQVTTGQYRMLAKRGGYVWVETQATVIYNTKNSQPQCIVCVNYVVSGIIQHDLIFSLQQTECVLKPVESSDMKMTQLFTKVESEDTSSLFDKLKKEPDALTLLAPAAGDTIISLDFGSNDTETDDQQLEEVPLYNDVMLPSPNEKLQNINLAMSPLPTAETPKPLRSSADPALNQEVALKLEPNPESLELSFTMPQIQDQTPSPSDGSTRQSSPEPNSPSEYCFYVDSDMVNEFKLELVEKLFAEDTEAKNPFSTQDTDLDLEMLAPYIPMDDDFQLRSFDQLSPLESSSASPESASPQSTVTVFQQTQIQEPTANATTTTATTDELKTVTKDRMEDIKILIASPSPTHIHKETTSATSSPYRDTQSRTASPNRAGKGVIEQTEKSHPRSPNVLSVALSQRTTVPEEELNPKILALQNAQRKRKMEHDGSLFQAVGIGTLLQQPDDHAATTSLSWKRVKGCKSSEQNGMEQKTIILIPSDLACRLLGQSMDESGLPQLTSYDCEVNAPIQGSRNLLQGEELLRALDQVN
Outline: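 Dosed 24 h, transfected HepG2 cells yielded total RNA whose reporter transcripts were RT-PCR-amplified and sized by capillary electrophoresis using fluorescent labelling; DMSO defined baseline, with gain and loss of signal both fitted.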

[7] = target: Hepatocyte nuclear factor 6 (Homo sapiens) (UniProt Q9UBC0); assay: ATG_HNF6_CIS: Attagene CIS-FACTORIAL HepG2 Assay for human Hepatocyte Nuclear Factor 6 (HNF6) (AID 2282952); details: HepG2 Attagene cis-factorial HNF6 reporter transcription; actives raise or lower the signal
Hepatocyte nuclear factor 6 (Homo sapiens), sequence (Q9UBC0 whole entry, looked up, the tested form may be a part): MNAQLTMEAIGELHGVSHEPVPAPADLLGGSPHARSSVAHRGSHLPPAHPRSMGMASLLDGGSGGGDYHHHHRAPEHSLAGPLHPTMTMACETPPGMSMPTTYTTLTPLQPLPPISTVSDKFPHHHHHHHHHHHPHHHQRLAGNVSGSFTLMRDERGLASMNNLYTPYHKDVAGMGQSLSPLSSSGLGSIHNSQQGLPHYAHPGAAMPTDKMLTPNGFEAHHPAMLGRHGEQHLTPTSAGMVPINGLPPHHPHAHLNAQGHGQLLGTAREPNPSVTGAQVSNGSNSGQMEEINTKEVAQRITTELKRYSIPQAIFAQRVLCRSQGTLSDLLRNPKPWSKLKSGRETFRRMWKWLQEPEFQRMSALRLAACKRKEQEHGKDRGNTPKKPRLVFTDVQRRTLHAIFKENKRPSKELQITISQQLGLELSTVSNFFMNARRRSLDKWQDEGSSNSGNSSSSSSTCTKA
Outline: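 Twenty-four-hour chemical treatment of reporter-transfected HepG2 cells precedes RNA isolation, DNase-treated reverse transcription and PCR of reporter sequences. Labelled fragments are sized by capillary electrophoresis and fitted bidirectionally versus DMSO.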

[8] = target: Heat shock factor protein 1 (Homo sapiens) (UniProt Q00613); assay: ATG_HSE_CIS: Attagene CIS-FACTORIAL HepG2 Assay for human Heat Shock Transcription Factor 1 (HSE) (AID 2282953); details: HepG2 HSE cis-reporter, Attagene RNA transcription; actives raise or lower the signal
Heat shock factor protein 1 (Homo sapiens), sequence (Q00613 whole entry, looked up, the tested form may be a part): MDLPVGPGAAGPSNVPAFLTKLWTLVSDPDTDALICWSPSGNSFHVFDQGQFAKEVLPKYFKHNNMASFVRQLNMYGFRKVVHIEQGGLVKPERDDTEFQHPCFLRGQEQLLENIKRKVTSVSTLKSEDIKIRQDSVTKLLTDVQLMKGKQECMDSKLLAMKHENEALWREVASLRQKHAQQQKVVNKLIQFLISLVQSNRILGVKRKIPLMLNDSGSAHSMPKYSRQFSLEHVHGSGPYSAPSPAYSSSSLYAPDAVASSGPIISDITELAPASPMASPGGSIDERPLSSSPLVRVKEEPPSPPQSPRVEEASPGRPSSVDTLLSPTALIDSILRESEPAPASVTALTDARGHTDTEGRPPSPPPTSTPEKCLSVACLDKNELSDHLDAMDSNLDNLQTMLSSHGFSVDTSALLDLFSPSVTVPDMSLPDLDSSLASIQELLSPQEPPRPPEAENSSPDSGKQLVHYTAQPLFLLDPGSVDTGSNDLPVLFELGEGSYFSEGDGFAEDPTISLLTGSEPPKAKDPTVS
Outline: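 Read-out: fluorescence of reporter-specific RT-PCR fragments separated by capillary electrophoresis. HepG2 carrying transfected cis-element reporter units; 24 h dosing; activity fitted in both directions relative to DMSO baseline.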

[9] = ATG_MRE_CIS: Attagene CIS-FACTORIAL HepG2 Assay for human Metal Responsive Element (MRE) (AID 2282954); details: HepG2 MRE cis-reporter transcription, Attagene multiplex; actives raise or lower the signal
Outline: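 Multiplexed cis-reporter assay in human HepG2 liver cells, 24 h incubation with test chemical. Reporter transcripts measured by RT-PCR and capillary electrophoresis; values from bidirectional curve fitting versus DMSO.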

[10] = target: Paired box protein Pax-6 (Homo sapiens) (UniProt P26367); assay: ATG_Pax6_CIS: Attagene CIS-FACTORIAL HepG2 Assay for human Paired Box 6 (PAX6) (AID 2282956); details: HepG2 CIS-FACTORIAL PAX6 reporter transcription, RNA readout; actives raise or lower the signal
Paired box protein Pax-6 (Homo sapiens), sequence (P26367 whole entry, looked up): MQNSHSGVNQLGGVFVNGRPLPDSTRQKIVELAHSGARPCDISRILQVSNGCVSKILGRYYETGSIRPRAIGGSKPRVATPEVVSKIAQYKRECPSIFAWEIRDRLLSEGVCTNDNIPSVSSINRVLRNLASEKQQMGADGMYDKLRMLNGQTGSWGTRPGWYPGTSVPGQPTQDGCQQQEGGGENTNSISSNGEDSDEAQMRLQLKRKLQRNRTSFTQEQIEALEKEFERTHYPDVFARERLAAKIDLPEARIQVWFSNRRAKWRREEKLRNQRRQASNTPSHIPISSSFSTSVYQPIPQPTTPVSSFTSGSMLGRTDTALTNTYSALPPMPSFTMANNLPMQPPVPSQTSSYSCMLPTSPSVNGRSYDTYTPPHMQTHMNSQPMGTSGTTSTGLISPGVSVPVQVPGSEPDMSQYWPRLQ
Outline: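 DMSO-referenced bidirectional fits of reporter mRNA fluorescence; HepG2 with transient cis-promoter MRTUs, 24 h post-dose, RT-PCR plus capillary electrophoresis detection.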

[11] = ATG_PXRE_CIS: Attagene CIS-FACTORIAL HepG2 Assay for human Pregnane X Receptor Element (PXRE) (AID 2282957); details: HepG2 Attagene CIS-FACTORIAL PXRE reporter, mRNA; actives raise or lower the signal
Outline: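 Bidirectional activity, baselined to DMSO, derived from reporter mRNA fluorescence (RT-PCR plus capillary electrophoresis) in HepG2 cells bearing cis-promoter reporter units, 24 h exposure.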

[12] = ATG_PPRE_CIS: Attagene CIS-FACTORIAL HepG2 Assay for human Peroxisome Proliferator-activated Response Element (PPRE) (AID 2282958); details: HepG2 PPRE cis-element reporter, Attagene transcription factor profiling; actives raise or lower the signal
Outline: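 Measured endpoint: PPRE-controlled reporter mRNA, detected by RT-PCR and capillary electrophoresis fluorescence, from transiently transfected HepG2 cells 24 h after dosing. Curves fitted in both directions using DMSO baseline.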

[13] = ATG_RORE_CIS: Attagene CIS-FACTORIAL HepG2 Assay for human RAR-related Orphan Receptor Element (RORE) (AID 2282959); details: HepG2 Attagene cis-factorial RORE reporter, mRNA; actives raise or lower the signal
Outline: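 Transiently transfected HepG2 reporter cells were treated 24 h. Reporter transcripts were detected by RT-PCR and capillary electrophoresis, with bidirectional fitting against DMSO.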

[14] = ATG_Sox_CIS: Attagene CIS-FACTORIAL HepG2 Assay for human SRY-box transcription factor (SOX) (AID 2282960); details: HepG2 Attagene cis-factorial SOX reporter, mRNA; actives raise or lower the signal
Outline: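 Gain- or loss-of-signal endpoint, fitted bidirectionally with DMSO as negative control. Based on reporter mRNA from transfected HepG2 cells harvested 24 h post-treatment and quantified via RT-PCR and capillary electrophoresis.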

[15] = target: Transcription factor Sp1 (Homo sapiens) (UniProt P08047); assay: ATG_Sp1_CIS: Attagene CIS-FACTORIAL HepG2 Assay for human Specificity Protein 1 (Sp1) (AID 2282961); details: HepG2 Sp1 cis-reporter transcription, actives raise or lower the signal
Transcription factor Sp1 (Homo sapiens), sequence (P08047 whole entry, looked up, the tested form may be a part): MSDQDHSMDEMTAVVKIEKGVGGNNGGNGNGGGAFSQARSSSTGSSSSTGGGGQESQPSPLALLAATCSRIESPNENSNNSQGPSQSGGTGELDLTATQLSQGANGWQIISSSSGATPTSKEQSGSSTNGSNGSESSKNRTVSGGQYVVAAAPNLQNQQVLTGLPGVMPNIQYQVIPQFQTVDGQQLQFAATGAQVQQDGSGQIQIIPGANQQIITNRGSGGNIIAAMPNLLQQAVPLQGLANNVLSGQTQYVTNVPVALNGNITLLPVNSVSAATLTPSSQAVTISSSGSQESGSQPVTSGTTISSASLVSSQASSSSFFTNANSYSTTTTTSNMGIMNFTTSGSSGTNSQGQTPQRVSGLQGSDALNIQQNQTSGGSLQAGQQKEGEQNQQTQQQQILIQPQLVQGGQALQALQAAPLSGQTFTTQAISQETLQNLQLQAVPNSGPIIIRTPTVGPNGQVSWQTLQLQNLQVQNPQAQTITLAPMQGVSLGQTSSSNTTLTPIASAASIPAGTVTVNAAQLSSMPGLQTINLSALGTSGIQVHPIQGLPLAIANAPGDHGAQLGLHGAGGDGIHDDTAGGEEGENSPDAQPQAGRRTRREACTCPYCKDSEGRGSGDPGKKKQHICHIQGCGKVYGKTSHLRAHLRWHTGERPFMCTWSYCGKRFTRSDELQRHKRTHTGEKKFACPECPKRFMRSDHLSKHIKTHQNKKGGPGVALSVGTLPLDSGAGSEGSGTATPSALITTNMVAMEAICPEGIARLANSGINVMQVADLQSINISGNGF
Outline: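 Endpoint reflects endogenous Sp1 transcriptional activity, not an exogenous fusion protein: HepG2 cells with transfected cis-regulated reporters, 24 h dosing, RT-PCR/capillary electrophoresis mRNA read-out, DMSO-normalised bidirectional fit.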

[16] = ATG_SREBP_CIS: Attagene CIS-FACTORIAL HepG2 Assay for human Sterol Regulatory Element Binding (SREBP) (AID 2282962); details: HepG2 Attagene cis-factorial SREBP reporter, mRNA; actives raise or lower the signal
Outline: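 In this cis-format assay, HepG2 liver cells express reporters controlled by promoter elements responsive to native transcription factors. Exposure lasts 24 h; reporter mRNA fluorescence from capillary electrophoresis gives the signal, fitted bidirectionally against DMSO.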

[17] = target: Signal transducer and activator of transcription 3 (Homo sapiens) (UniProt P40763); assay: ATG_STAT3_CIS: Attagene CIS-FACTORIAL HepG2 Assay for human Signal Transducer and Activator of Transcription 3 (STAT3) (AID 2282963); details: HepG2, Attagene cis-factorial STAT3 reporter transcription; actives raise or lower the signal
Signal transducer and activator of transcription 3 (Homo sapiens), sequence (P40763 whole entry, looked up): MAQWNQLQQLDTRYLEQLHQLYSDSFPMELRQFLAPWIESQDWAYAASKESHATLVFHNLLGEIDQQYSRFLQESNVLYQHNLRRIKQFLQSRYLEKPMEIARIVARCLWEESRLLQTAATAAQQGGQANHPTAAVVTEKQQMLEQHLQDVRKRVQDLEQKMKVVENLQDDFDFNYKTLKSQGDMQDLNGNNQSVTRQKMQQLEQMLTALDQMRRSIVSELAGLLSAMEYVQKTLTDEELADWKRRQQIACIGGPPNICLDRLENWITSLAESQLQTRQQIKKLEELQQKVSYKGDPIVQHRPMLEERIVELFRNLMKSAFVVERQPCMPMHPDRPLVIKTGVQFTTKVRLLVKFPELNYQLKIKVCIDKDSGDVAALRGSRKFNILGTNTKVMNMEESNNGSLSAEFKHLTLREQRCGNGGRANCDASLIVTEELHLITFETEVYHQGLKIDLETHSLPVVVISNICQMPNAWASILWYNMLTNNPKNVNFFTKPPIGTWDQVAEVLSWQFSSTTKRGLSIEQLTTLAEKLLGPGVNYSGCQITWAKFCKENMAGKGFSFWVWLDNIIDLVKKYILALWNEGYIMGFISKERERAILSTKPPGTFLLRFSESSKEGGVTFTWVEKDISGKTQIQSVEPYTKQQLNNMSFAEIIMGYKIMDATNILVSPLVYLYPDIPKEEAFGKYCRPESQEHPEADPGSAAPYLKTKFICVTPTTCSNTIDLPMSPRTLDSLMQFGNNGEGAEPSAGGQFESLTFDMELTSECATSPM
Outline: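 Cis-factorial format: endogenous transcription factors in HepG2 drive transfected reporter units. After 24 h treatment, reporter RNA was reverse-transcribed, amplified, FAM-labelled and HpaI-digested before CE analysis; activity scored in both directions against DMSO.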

[18] = ATG_TA_CIS: Attagene CIS-FACTORIAL HepG2 Assay for human TA Basal Promoter (AID 2282964); details: HepG2 Attagene CIS-factorial TA basal promoter reporter; actives raise or lower the signal
Outline: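 Transfected HepG2, 24 h compound exposure; RNA → RT-PCR → FAM primer extension → HpaI cut → CE fluorescence. Gain/loss-of-signal fitted against DMSO negative control. Background-control readout.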

[19] = ATG_TCF_b_cat_CIS: Attagene CIS-FACTORIAL HepG2 Assay for human T-Cell-Factor with beta-catenin (TCF/b-cat) (AID 2282965); details: HepG2 TCF/beta-catenin cis-reporter transcription, actives raise or lower the signal
Outline: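 Measured: reporter mRNA in HepG2 transiently transfected with cis-promoter reporter units, 24 h after chemical addition. Fitting was bidirectional, DMSO as negative control.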

[20] = ATG_PBREM_CIS: Attagene CIS-FACTORIAL HepG2 Assay for human Phenobarbital-responsive Enhancer Module (PBREM) (AID 2282955); details: HepG2 PBREM cis-reporter, Attagene multiplexed transcription; actives raise or lower the signal
Outline: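 Transfected liver-derived HepG2 cells exposed 24 h; PBREM reporter transcript quantified via RT-PCR and capillary electrophoresis, with activity in either direction referenced to DMSO.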

Measured: AC50

N#CCCO
not listed: [20]
inactive: all other assays above

O=C(Cc1ccccc1)c1ccccc1
active: [11] 27.2 µM
not listed: [12]
inactive: all other assays above

CCOP(=S)(OCC)SCCS(=O)(=O)CC
active: [11] 11.5 µM
not listed: [20]
inactive: all other assays above

Oc1ccc(-c2ccccc2)cc1
active: [3] 179 µM | [9] 149 µM | [20] 176 µM | [10] 100 µM | [13] 162 µM | [14] 145 µM | [15] 147 µM
not listed: [8] | [19]
inactive: all other assays above

CC(C)(C)c1cc(O)ccc1O
active: [8] 187 µM | [9] 120 µM | [10] 124 µM | [12] 65.6 µM | [13] 54.6 µM | [14] 179 µM | [18] 138 µM
not listed: [6] | [11] | [19]
inactive: all other assays above

CCNc1nc(NC(C)(C)C)nc(SC)n1
active: [3] 100 µM | [9] 118 µM | [11] 1.67 µM | [12] 144 µM
not listed: [20]
inactive: all other assays above

CC(=O)OC(c1ccccc1)C(Cl)(Cl)Cl (stereo not drawn)
active: [11] 48.6 µM
not listed: [20]
inactive: all other assays above

CC(C)(C)CC(C)(C)c1ccc(O)cc1
active: [1] 16.3 µM | [3] 8.06 µM | [6] 0.932 nM and 20.1 µM | [11] 3.34 µM [middle of 4 runs] | [16] 14.1 µM
inactive: [1] | [3] | [4] | [5] | [6] | [7] | [8] | [9] | [10] | [13] | [14] | [15] | [16] | [17] | [18]

CCCCCCCCCl
not listed: [13] | [20]
inactive: all other assays above

CC(=O)[O][Hg][c]1ccccc1
active: [2] 3.71 µM | [9] 5.86 µM | [11] 3.71 µM | [13] 3.71 µM | [15] 2.87 µM
inactive: all other assays above

O=C1C2(Cl)C3(Cl)C4(Cl)C(Cl)(Cl)C5(Cl)C3(Cl)C1(Cl)C5(Cl)C24Cl (stereo not drawn)
active: [1] 7.38 µM | [2] 5.27 µM | [3] 15.1 µM | [7] 11.1 µM | [8] 16.7 µM | [9] 3.57 µM and 16.2 µM | [20] 16 µM | [10] 15.7 µM | [12] 14 µM | [14] 5.49 µM and 15.5 µM | [15] 5.85 µM | [17] 5.58 µM | [19] 17.7 µM
inactive: [1] | [2] | [3] | [4] | [5] | [6] | [7] | [8] | [9] | [20] | [10] | [12] | [13] | [14] | [15] | [16] | [17] | [18] | [19]

NC(=S)Nc1ccccc1
not listed: [20]
inactive: all other assays above

N#CCc1ccc(Cl)cc1
active: [11] 48.5 µM
not listed: [20]
inactive: all other assays above
